# TRHR enhancer – allosterically enhances the human TRH receptor | P34981 | enhancement, % at 2 µM | TRHR cells, fluo-8 calcium fluorescence, EC20 TRH enhancement | hit rate 0.66% among 360,000; in the data active means enhancement above about 30%
#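 TRHR-expressing cells loaded with fluo-8 calcium dye were read kinetically (ex 480/em 530) during compound addition, then stimulated with an EC20 of TRH (10 nM final). Enhancement of the Gq-mediated intracellular calcium response was scored.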
# TRPML1 blocker – blocks the human TRPML1 channel | Q9GZU1 | AID 624415 | TRPML1-inducible cells, Ca2+ dye fluorescence, FDSS; stronger effect = lower value; inhibition of EC80 agonist-evoked calcium signal | hit rate 0.02% among 390,000 | activity change, negative = inhibition, % (concentration not given with the values); in the data active means activity change below about -50%; inconclusive means between about -30% and that limit;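 further: stimulus is agonist 54-4 at its EC80 concentration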
# Target sequence (Q9GZU1 whole entry, looked up): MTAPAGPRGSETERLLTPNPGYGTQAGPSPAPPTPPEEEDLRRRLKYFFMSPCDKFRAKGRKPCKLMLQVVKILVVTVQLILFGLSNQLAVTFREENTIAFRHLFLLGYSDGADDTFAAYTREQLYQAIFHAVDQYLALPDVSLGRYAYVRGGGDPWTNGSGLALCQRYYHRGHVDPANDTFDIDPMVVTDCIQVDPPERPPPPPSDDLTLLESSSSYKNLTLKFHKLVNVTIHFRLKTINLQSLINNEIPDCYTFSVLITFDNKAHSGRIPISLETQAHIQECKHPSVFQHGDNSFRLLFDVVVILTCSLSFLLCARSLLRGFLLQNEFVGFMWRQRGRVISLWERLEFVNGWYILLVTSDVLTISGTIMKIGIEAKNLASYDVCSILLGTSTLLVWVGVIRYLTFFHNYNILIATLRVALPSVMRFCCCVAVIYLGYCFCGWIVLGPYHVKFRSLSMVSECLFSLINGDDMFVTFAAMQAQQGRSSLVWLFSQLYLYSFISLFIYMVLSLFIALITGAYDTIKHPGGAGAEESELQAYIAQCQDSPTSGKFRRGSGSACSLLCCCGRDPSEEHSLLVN
#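 Tet-induced TRPML1-DL cells loaded with Ca8 no-wash calcium dye were read kinetically on FDSS. Compound addition was followed by EC80 agonist 54-4 (4 uM final); inhibition was read over 110 s.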
# TRHR ag – activates the human TRH receptor; P34981; TRHR cells, calcium flux fluo-8, FDSS agonist mode; activation, % at 2 µM; hit rate 0.18% among 360,000; AID 493084; in the data active means activation above about 30%
#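 Read-out: compound-evoked intracellular calcium rise in TRHR cells, fluo-8 dye, kinetic FDSS fluorescence at 1 s/cycle following a 10-cycle baseline. Cells cultured overnight before dye loading (30 min–1.5 h, RT).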
# TRPML1 agonist – human mucolipin-1 channel agonism; TRPML1-expressing cells, Ca2+ dye fluorescence, FDSS; activation, % (test concentration not listed); AID 624414; hit rate 0.12% among 410,000; in the data active means activation above about 50%; inconclusive means mostly about 30% to 49%
#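 Tet-induced TRPML1-DL cells, 1,500 per well, cultured overnight, were loaded with a no-wash Ca2+ dye for 45–90 min. Calcium fluorescence was recorded on the FDSS for 110 s after compound addition, before the EC80 agonist (4 uM 54-4) was added.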
# TRPV1 ag – human TRPV1 agonism | TRPV1-expressing cells, Fluo-8 calcium influx, agonist mode | hit rate 0.19% among 320,000 | activation, % at 8.33 µM; in the data active means activation above about 80%; inconclusive means between about 30% and that limit
#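 Fluo-8 calcium influx in TRPV1-expressing cells, kinetic read (ex 480/em 520 nm). Compound added and read 3 min for agonist activity, followed by capsaicin at EC20 final and 2 min further read for enhancement.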
# TRPV1 potentiator – potentiators of human vanilloid receptor 1 (TRPV1) | potentiation, % at 8.33 µM | TRPV1-expressing cells, Fluo-8 calcium influx, capsaicin EC20 potentiation | hit rate 0.02% among 320,000 | AID 540277 | Q8NER1; in the data active means potentiation above about 80%; inconclusive means between about 30% and that limit
#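 Fluo-8 calcium influx in TRPV1-expressing cells, kinetic read (ex 480/em 520 nm). Compound added and read 3 min for agonist activity, followed by capsaicin at EC20 final and 2 min further read for enhancement.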
# A number is an active result; i = inactive; ? = inconclusive; nt = no result shown. Sampled rows, rich in hits. Any-hit rate of the full collection: about 0.96%.
SMILES,TRHR enhancer,TRPML1 blocker,TRHR ag,TRPML1 agonist,TRPV1 ag,TRPV1 potentiator
C/C(=N/NC(=O)C1CCCN1C(=O)c1ccc([N+](=O)[O-])cc1)c1ccc(Br)cc1 (stereo not given),35,i,i,i,i,i
O=C(CNC(=O)c1ccncc1)OC(C(=O)Nc1cc(C(F)(F)F)ccc1Cl)c1ccccc1 (stereo not given),i,nt,i,nt,nt,nt
O=C(NCc1ccccc1F)C1CC(=O)N(c2ccc3c(c2)OCCO3)C1 (stereo not given),i,i,i,i,i,i
O=C(Cn1nc(Cl)nc1Cl)c1ccccc1,i,i,i,i,i,i
Cc1cc2c(s1)c1cnn(Cc3c(F)c(F)c(C)c(F)c3F)c(=O)c1n2C,i,nt,i,nt,nt,nt
Cc1cc2oc(C(=O)N(Cc3ccco3)Cc3ccccc3Cl)c(C)c2cc1C,41,i,i,i,nt,nt
Cc1cccc(OCCC(=O)NCC(=O)Nc2c(C)cccc2C)c1,31,i,i,i,i,i
CN(C(=O)COc1cc(C(F)(F)F)nn1C)c1ccccc1,35,i,i,i,i,i
Cc1ccc(CCNC(=O)c2cc3ccccn3n2)cc1,i,i,i,i,nt,nt
CCCN1CNc2c(c(=O)[nH]c(=S)n2CCc2ccc(C)cc2C)C1,nt,nt,nt,i,nt,nt
CSc1cccc(NC(=O)N2CCN(C)CC2)c1,37,i,i,i,i,i
O=[N+]([O-])c1cc([N+](=O)[O-])c(Oc2c(F)ccc(F)c2F)cc1NN1CCCCC1,i,i,i,i,80,i
O=C(CNC(=O)c1ccccc1Cl)OC(C(=O)Nc1cc(C(F)(F)F)ccc1Cl)c1ccccc1 (stereo not given),i,nt,i,nt,nt,nt
Cc1ccc(S(=O)(=O)NCC(=O)OCc2csc(-c3ccccc3)n2)cc1,33,i,i,i,i,i
CCn1c(=O)c(C(=O)NNC(=O)c2ccccc2Cl)c(O)c2ccccc21,i,i,i,?,i,i
CC(=O)c1ccc(N2CCN(C(=O)Nc3ccc(C(C)C)cc3)CC2)cc1,i,i,i,i,100,i
CC(C)c1ccc(/C=N\NC(=O)c2ccc(Cn3cccn3)o2)cc1,i,i,i,i,82,i
COc1cc(/C=C2\CCCc3c2nc2ccccc2c3C(=O)O)cc(Br)c1O,i,i,i,i,i,i
CC1CN(c2ccc(NC(=O)c3ccco3)cc2C(=O)O)CC(C)O1 (stereo not given),30,i,i,i,i,i
O=C(NNc1ccccc1C(F)(F)F)c1sccc1Cl,nt,nt,nt,i,nt,nt
CCOc1ccc(N2CC(C(=O)Nc3ccc(S(=O)(=O)Nc4ncccn4)cc3)CC2=O)cc1 (stereo not given),32,i,i,i,i,i
COC(=O)c1cc2c(=O)c3ccccc3oc2nc1/C=C/N(C)C,i,i,35,i,?,i
CC(C)C(=O)NNC(=O)c1csc(-c2cccs2)n1,32,i,i,i,i,?
CC(C)(C)c1ccc(OCCCC(=O)N2CCOCC2)cc1,i,i,i,i,85,i
Cn1cc(-c2ccccc2C(N)=O)c(=O)c2cc(Cl)ccc21,i,i,i,i,i,i
SMILES,TRHR enhancer,TRPML1 blocker,TRHR ag,TRPML1 agonist,TRPV1 ag,TRPV1 potentiator
CC(=O)Nc1ccc(NC(=O)c2ccc(-c3ccccc3Cl)o2)cc1,33,i,i,i,i,i
O=C(NCC(c1ccco1)N1CCc2ccccc21)C(=O)Nc1ccccc1F (stereo not given),i,i,i,i,i,i
COc1ccc(C(=O)NNC(=O)c2ccc3ccccc3c2)cc1,nt,i,nt,i,nt,nt
CN(C)c1ccc(Cn2ccc3ccccc32)cc1,nt,nt,nt,i,nt,nt
CCN(CC)c1ccc2c(c1)oc(=O)c1c(Cl)cc(=O)oc12,i,i,75,69,i,i
CC(=O)Nc1ccc(N(C(=O)c2ccco2)C(C(=O)NC2CCCC2)c2ccc(N3CCOCC3)cc2)cc1 (stereo not given),35,i,i,i,i,i
COc1ccc(Cl)c(Cn2cnc3c(cnn3C(C)(C)C)c2=O)c1F,nt,i,nt,i,nt,nt
COc1ccc(-c2cn3nc(N4CCCC(C(=O)NCc5ccccc5Cl)C4)sc3n2)cc1 (stereo not given),i,i,i,i,nt,nt
CCC(=O)N1CCc2cc(CNC(=O)c3cccc(N(C)C)c3)ccc21,35,i,i,i,nt,nt
COc1ccc2[nH]c(CCc3nc4c(OC)c(OC)ccc4[nH]3)nc2c1OC,nt,nt,nt,i,nt,nt
Cn1cnnc1SCC(=O)Nc1nc(-c2ccccc2)cs1,i,i,i,i,89,i
Cc1cc2c(s1)c1cnn(Cc3cc(F)c(F)c(F)c3)c(=O)c1n2C,i,nt,i,nt,nt,nt
O=C(NCCc1csc(-c2ccc(Cl)cc2)n1)c1cccs1,i,i,i,i,nt,nt
CCOC(=O)CC1COc2ccccc2N1C(=O)c1cccc([N+](=O)[O-])c1 (stereo not given),31,i,i,i,i,i
CN1CCc2c(sc3c2C(=O)NC(c2ccc(OC(=O)c4ccccc4)cc2)N3)C1 (stereo not given),i,i,i,i,nt,nt
O=C(Nc1ccc(S(=O)(=O)Nc2ncccn2)cc1)C1CC(=O)N(c2ccccc2)C1 (stereo not given),i,i,i,i,i,i
CCN(CC)c1ccc(/C=C/c2nccc3ccccc23)cc1,nt,nt,nt,64,nt,nt
CN1CCN(c2nc3nonc3nc2N2CCN(C)CC2)CC1,32,i,i,i,i,i
O=C(O)c1ccc(NS(=O)(=O)c2ccc3c(c2)OCCO3)cc1,i,i,i,i,i,i
Cc1cccc(C(=O)Nc2nnc(SCC(=O)NC3CC3)s2)c1,i,-52,i,i,i,i
COc1ccc(/C(C)=N\NC(=O)CSc2nnc(C)s2)cc1,i,i,i,i,i,i
CCN(CC)c1ccc2cc(-c3nnc(Nc4ccc(C)cc4)s3)c(=O)oc2c1,i,i,159,67,?,i
COc1ccccc1NC(=O)c1ccc(-c2nn(C)c(=O)c3ccccc23)cc1,i,i,i,i,i,i
NC(=O)c1ccc(Oc2ccc(Cl)c3ccccc23)c([N+](=O)[O-])c1,31,i,i,i,?,i
Cc1nccc(-c2cc(-c3ccc(Cl)cc3Cl)no2)n1,33,i,i,i,nt,nt
O=C(CCS(=O)(=O)Cc1ccc(Cl)cc1)NCCCN1CCN(c2ccccc2F)CC1,33,i,i,i,i,i
COC(=O)c1ccc(NC(=O)C(=O)c2c[nH]c3ccccc23)cc1,i,i,i,i,i,i
COc1ccc(-c2ncn(CCC#N)c2[N+](=O)[O-])cc1,33,i,i,i,i,i
COC(=O)Cc1c(C)c2ccc(OCC(=O)N(C)C)cc2oc1=O,30,i,i,i,i,i
COc1nc(-c2ccc(C)cc2)ccc1-c1noc(-c2cccnc2)n1,i,i,i,?,i,i
